Results filed as inconclusive are left out. The source made the active and inactive calls. How the source made its calls, unless noted: active means hit-call score of the fitted dose curve at least 0.9, where 1 is the maximum; inactive means score below 0.9.
Legend:
[1] = target: Paired box protein Pax-6 (Homo sapiens) (UniProt P26367); test: ATG_Pax6_CIS: Attagene CIS-FACTORIAL HepG2 Assay for human Paired Box 6 (PAX6) (AID 2282956); conditions: HepG2 CIS-FACTORIAL PAX6 reporter transcription, RNA readout; actives raise or lower the signal
Sequence of Paired box protein Pax-6 (Homo sapiens) (P26367 whole entry, looked up): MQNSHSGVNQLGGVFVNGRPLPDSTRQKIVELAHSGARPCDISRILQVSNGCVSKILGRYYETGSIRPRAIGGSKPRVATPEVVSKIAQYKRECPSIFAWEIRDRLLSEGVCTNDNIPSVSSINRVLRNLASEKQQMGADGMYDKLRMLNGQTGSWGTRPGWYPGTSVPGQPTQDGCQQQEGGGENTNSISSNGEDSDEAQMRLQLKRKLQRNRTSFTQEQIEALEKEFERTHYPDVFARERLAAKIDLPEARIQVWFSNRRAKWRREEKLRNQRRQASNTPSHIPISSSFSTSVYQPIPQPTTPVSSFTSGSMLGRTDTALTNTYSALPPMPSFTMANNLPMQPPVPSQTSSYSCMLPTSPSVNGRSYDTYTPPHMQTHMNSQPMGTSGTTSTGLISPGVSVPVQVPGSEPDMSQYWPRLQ
In short: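 HepG2 cells transiently transfected with cis-promoter-driven multiplexed reporter units sensing endogenous transcription factor activity; 24 h chemical exposure. Reporter mRNA quantified by RT-PCR, 6-FAM labelling, HpaI digestion and capillary electrophoresis; bidirectional fit versus DMSO baseline.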

[2] = ATG_PXRE_CIS: Attagene CIS-FACTORIAL HepG2 Assay for human Pregnane X Receptor Element (PXRE) (AID 2282957); conditions: HepG2 Attagene CIS-FACTORIAL PXRE reporter, mRNA; actives raise or lower the signal
In short: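 HepG2 cells transiently transfected with cis-element-driven multiplexed reporter units; after 24 h chemical exposure, reporter mRNA measured by RT-PCR, 6-FAM labelling, HpaI digestion and capillary electrophoresis. Bidirectional fitting relative to DMSO.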

[3] = ATG_PPRE_CIS: Attagene CIS-FACTORIAL HepG2 Assay for human Peroxisome Proliferator-activated Response Element (PPRE) (AID 2282958); conditions: HepG2 PPRE cis-element reporter, Attagene transcription factor profiling; actives raise or lower the signal
In short: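 Read-out: fluorescent reporter mRNA fragments resolved by capillary electrophoresis after RT-PCR. HepG2 cells carried transiently transfected PPRE-driven cis reporter constructs and were dosed for 24 h; gain or loss of signal fitted relative to DMSO.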

[4] = ATG_RORE_CIS: Attagene CIS-FACTORIAL HepG2 Assay for human RAR-related Orphan Receptor Element (RORE) (AID 2282959); conditions: HepG2 Attagene cis-factorial RORE reporter, mRNA; actives raise or lower the signal
In short: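 Readout: fluorescent reporter mRNA by RT-PCR plus capillary electrophoresis, 24 h after dosing transfected HepG2 cells. Endogenous transcription factor activity on a cis promoter element is measured. Gain or loss of signal fitted against DMSO.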

[5] = ATG_Sox_CIS: Attagene CIS-FACTORIAL HepG2 Assay for human SRY-box transcription factor (SOX) (AID 2282960); conditions: HepG2 Attagene cis-factorial SOX reporter, mRNA; actives raise or lower the signal
In short: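 Read-out: fluorescent RT-PCR products of SOX1-linked reporter transcripts resolved by capillary electrophoresis, fitted bidirectionally against DMSO. Transiently transfected HepG2 cells, 24 h after chemical exposure, endogenous transcription factor activity.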

[6] = target: Transcription factor Sp1 (Homo sapiens) (UniProt P08047); test: ATG_Sp1_CIS: Attagene CIS-FACTORIAL HepG2 Assay for human Specificity Protein 1 (Sp1) (AID 2282961); conditions: HepG2 Sp1 cis-reporter transcription, actives raise or lower the signal
Sequence of Transcription factor Sp1 (Homo sapiens) (P08047 whole entry, looked up): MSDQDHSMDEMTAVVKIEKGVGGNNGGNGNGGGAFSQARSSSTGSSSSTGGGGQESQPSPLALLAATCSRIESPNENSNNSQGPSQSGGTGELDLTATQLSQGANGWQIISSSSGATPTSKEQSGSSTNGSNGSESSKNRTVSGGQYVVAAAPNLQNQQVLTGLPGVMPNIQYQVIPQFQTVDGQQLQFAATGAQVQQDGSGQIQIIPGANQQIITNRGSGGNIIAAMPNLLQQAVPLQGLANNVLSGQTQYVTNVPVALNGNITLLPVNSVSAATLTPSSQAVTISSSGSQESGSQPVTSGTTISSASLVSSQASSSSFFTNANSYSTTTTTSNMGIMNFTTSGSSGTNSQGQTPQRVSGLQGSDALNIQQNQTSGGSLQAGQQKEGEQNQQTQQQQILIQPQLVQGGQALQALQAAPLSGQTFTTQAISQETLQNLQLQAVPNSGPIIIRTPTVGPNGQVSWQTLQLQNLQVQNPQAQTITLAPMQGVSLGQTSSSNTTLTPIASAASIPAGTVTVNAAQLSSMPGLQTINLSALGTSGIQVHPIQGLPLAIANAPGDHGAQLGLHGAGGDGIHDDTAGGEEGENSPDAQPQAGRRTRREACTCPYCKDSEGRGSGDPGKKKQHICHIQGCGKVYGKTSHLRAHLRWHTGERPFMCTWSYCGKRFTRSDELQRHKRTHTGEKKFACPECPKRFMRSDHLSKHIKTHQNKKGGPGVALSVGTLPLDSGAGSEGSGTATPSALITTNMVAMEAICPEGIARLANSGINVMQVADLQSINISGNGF
In short: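 Read-out: fluorescence of 6-FAM-labeled, HpaI-digested RT-PCR products separated by capillary electrophoresis. HepG2 cells carried transfected cis-element reporter units and were exposed to chemicals for 24 h; gain or loss of signal fitted relative to DMSO.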

[7] = ATG_SREBP_CIS: Attagene CIS-FACTORIAL HepG2 Assay for human Sterol Regulatory Element Binding (SREBP) (AID 2282962); conditions: HepG2 Attagene cis-factorial SREBP reporter, mRNA; actives raise or lower the signal
In short: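 HepG2 cells transiently transfected with multiplexed cis-promoter reporter units sensing endogenous transcription factors; reporter mRNA measured 24 h after dosing by RT-PCR, 6-FAM labeling, HpaI digestion and capillary electrophoresis. Bidirectional fit versus DMSO.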

[8] = target: Signal transducer and activator of transcription 3 (Homo sapiens) (UniProt P40763); test: ATG_STAT3_CIS: Attagene CIS-FACTORIAL HepG2 Assay for human Signal Transducer and Activator of Transcription 3 (STAT3) (AID 2282963); conditions: HepG2, Attagene cis-factorial STAT3 reporter transcription; actives raise or lower the signal
Sequence of Signal transducer and activator of transcription 3 (Homo sapiens) (P40763 whole entry, looked up): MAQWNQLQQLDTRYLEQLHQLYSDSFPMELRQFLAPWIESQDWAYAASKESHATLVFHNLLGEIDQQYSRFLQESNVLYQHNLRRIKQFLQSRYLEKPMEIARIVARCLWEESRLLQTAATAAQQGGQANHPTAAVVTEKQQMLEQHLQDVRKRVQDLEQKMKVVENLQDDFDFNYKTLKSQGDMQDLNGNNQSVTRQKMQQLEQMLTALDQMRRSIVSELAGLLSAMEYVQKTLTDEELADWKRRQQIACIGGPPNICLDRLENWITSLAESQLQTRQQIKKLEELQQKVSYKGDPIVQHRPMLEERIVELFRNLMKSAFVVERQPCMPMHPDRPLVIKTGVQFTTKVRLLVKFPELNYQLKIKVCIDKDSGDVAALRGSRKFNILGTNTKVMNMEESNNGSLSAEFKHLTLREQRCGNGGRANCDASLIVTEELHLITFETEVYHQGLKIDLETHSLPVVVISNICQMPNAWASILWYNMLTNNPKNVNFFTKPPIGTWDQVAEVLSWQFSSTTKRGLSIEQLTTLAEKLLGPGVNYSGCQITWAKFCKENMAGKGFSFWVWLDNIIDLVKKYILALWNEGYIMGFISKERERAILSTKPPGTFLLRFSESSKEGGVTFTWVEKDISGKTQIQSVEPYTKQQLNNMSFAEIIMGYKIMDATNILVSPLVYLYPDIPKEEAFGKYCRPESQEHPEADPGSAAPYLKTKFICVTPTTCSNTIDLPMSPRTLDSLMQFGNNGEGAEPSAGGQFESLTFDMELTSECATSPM
In short: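 Transcript-level reporter assay. HepG2 transient MRTU transfection, 24 h exposure, fluorescence detection after RT-PCR and CE; DMSO baseline.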

[9] = ATG_TA_CIS: Attagene CIS-FACTORIAL HepG2 Assay for human TA Basal Promoter (AID 2282964); conditions: HepG2 Attagene CIS-factorial TA basal promoter reporter; actives raise or lower the signal
In short: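 Background-control readout: TA basal promoter reporter mRNA, fitted in both directions relative to DMSO. Measured by RT-PCR and capillary electrophoresis 24 hours after treating HepG2 human liver cells transiently carrying multiplexed cis-regulated reporter constructs.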

[10] = ATG_TAL_CIS: Attagene CIS-FACTORIAL HepG2 Assay for human TAL Basal Promoter (AID 2282966); conditions: HepG2 Attagene cis-factorial TAL promoter reporter; actives raise or lower the signal;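 further: background control endpoint measuring basal TAL promoter reporter mRNA not a specific factor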
In short: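 HepG2 cells transiently transfected with multiplexed cis-promoter reporter units, dosed 24 h. Reporter mRNA quantified by RT-PCR, 6-FAM labelling, HpaI digestion and capillary electrophoresis; TAL basal promoter serves as background control, fitted bidirectionally versus DMSO.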

[11] = ATG_TGFb_CIS: Attagene CIS-FACTORIAL HepG2 Assay for human Transforming Growth Factor (TGF) (AID 2282967); conditions: HepG2 Attagene CIS TGFb reporter, mRNA transcription; actives raise or lower the signal
In short: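 Endogenous TGFB1-linked transcription factor activity read as reporter mRNA via RT-PCR and capillary electrophoresis, 24 h after dosing transiently transfected HepG2 cells. Gain or loss of signal fitted relative to DMSO.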

[12] = ATG_VDRE_CIS: Attagene CIS-FACTORIAL HepG2 Assay for human Vitamin D Receptor Element (VDRE) (AID 2282968); conditions: HepG2 VDRE cis-reporter transcription, actives raise or lower the signal
In short: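 RT-PCR/CE readout of reporter mRNA; HepG2, transient transfection, 24 h dosing; DMSO baseline; bidirectional analysis.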

[13] = target: Estrogen receptor (Homo sapiens) (UniProt P03372); test: ATG_ERa_TRANS: Attagene TRANS-FACTORIAL HepG2 Assay for human Estrogen Receptor alpha (ERa) (AID 2282970; active means hit-call score of the fitted dose curve at least 0.9, where 1 is the maximum); conditions: HepG2 Attagene TRANS ERa GAL4 reporter, mRNA
Sequence of Estrogen receptor (Homo sapiens) (P03372 whole entry, looked up, the tested form may be a part): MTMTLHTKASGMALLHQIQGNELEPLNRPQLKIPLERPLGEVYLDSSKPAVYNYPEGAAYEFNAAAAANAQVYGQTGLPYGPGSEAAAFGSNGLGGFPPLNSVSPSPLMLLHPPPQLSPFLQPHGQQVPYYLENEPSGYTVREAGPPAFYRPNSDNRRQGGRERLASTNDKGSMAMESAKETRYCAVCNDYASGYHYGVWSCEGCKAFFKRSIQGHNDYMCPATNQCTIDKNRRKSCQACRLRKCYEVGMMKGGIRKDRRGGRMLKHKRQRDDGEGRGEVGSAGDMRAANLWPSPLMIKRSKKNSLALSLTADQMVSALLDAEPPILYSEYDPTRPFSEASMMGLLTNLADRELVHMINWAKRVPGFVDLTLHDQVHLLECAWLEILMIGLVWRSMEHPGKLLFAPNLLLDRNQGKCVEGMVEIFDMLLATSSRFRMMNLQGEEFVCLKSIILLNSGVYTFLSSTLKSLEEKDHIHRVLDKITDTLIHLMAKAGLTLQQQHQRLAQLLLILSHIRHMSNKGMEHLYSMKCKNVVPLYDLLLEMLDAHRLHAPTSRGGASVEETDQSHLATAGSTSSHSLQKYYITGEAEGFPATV
In short: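 HepG2 cells transiently transfected with multiplexed GAL4-UAS reporter units read out chimeric NR-Gal4 activity. After 24 h compound exposure, reporter mRNA was quantified by RT-PCR, 6-FAM labeling, HpaI digestion and capillary electrophoresis, relative to DMSO.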

[14] = target: X-box-binding protein 1 (Homo sapiens) (UniProt P17861); test: ATG_Xbp1_CIS: Attagene CIS-FACTORIAL HepG2 Assay for human X-box Binding Protein 1 (XBP1) (AID 2282972); conditions: HepG2 XBP1 cis-element reporter, Attagene multiplex; actives raise or lower the signal
Sequence of X-box-binding protein 1 (Homo sapiens) (P17861 whole entry, looked up): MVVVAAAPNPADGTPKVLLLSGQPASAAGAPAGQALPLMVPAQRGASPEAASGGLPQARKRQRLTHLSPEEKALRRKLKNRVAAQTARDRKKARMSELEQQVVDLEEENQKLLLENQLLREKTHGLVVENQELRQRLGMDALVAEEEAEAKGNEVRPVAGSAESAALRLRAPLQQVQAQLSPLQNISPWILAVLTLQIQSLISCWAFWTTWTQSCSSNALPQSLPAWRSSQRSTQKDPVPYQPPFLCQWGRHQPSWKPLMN
In short: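 HepG2 cells transiently transfected with multiple cis-element reporter units report endogenous TF activity; 24 h exposure, then reporter mRNA measured by RT-PCR, 6-FAM labelling, HpaI digestion and capillary electrophoresis. Bidirectional fitting versus DMSO.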

[15] = ATG_GAL4_TRANS: Attagene TRANS-FACTORIAL HepG2 Assay for GAL4 (Internal Marker) (AID 2282976; active means hit-call score of the fitted dose curve at least 0.9, where 1 is the maximum); conditions: HepG2 Attagene TRANS GAL4 internal marker reporter
In short: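 Background-control readout: GAL4-UAS reporter transcript in transiently transfected HepG2 cells after 24 h compound exposure. Measured by RT-PCR, 6-FAM primer extension, HpaI digest and capillary electrophoresis; gain-of-signal fit versus DMSO.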

[16] = ATG_TCF_b_cat_CIS: Attagene CIS-FACTORIAL HepG2 Assay for human T-Cell-Factor with beta-catenin (TCF/b-cat) (AID 2282965); conditions: HepG2 TCF/beta-catenin cis-reporter transcription, actives raise or lower the signal
In short: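 Using capillary electrophoresis as the read-out, labelled reporter cDNA fragments from transiently transfected HepG2 were sized and quantified. Exposure lasted 24 hours; activity in either direction was referenced to DMSO.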

[17] = target: Steroid hormone receptor ERR1 (Homo sapiens) (UniProt P11474); test: ATG_ERRa_TRANS: Attagene TRANS-FACTORIAL HepG2 Assay for human Estrogen-Related Receptor alpha (ERRa) (AID 2282971; active means hit-call score of the fitted dose curve at least 0.9, where 1 is the maximum); conditions: HepG2 Attagene TRANS reporter, ERRa transactivation
Sequence of Steroid hormone receptor ERR1 (Homo sapiens) (P11474 whole entry, looked up, the tested form may be a part): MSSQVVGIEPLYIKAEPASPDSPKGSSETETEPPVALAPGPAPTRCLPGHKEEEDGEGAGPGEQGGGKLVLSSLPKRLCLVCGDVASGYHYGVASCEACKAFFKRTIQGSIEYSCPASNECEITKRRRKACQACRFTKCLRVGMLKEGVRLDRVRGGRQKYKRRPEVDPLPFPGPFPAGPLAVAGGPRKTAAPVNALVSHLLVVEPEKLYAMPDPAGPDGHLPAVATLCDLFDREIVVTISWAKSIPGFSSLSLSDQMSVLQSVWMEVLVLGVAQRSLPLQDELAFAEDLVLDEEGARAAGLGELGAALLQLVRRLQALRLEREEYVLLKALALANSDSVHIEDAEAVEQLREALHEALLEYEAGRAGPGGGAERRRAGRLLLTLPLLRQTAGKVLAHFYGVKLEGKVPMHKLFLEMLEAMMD
In short: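 HepG2 cells transiently transfected with GAL4-UAS reporter units and chimeric NR-Gal4 constructs; after 24 hour compound incubation, reporter mRNA quantified by RT-PCR, fluorescent labelling and capillary electrophoresis, gain of signal versus DMSO.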

[18] = ATG_M_19_TRANS: Attagene TRANS-FACTORIAL HepG2 Assay for M19 Transcription Factor (Internal Marker) (AID 2282974; active means hit-call score of the fitted dose curve at least 0.9, where 1 is the maximum); conditions: HepG2 Attagene TRANS-FACTORIAL M19 internal marker reporter
In short: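 24 h chemical exposure of transiently transfected HepG2 (MRTU library). RNA → oligo(dT) RT → PCR → 6-FAM labelling → HpaI cut → CE fluorescence. Positive-direction fit vs DMSO baseline; background internal-marker readout.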

Measured: AC50

Cc1cc(C)n(CO)n1
not listed: [16] | [17] | [18]
inactive: all other assays above

Cc1cc(=O)[nH]c(=O)[nH]1
active: [2] 24.8 µM
not listed: [13] | [17] | [18]
inactive: all other assays above

COc1nccnc1CC(C)C
not listed: [11] | [18]
inactive: all other assays above

N=C1C=CC(=C(c2ccc(N)cc2)c2ccc(N)cc2)C=C1
active: [1] 37.8 µM | [2] 56.6 µM | [7] 26 µM | [9] 81.3 µM | [16] 26.5 µM | [14] 25.3 µM
not listed: [12] | [17]
inactive: all other assays above

CCC(C)c1ccccc1 (stereo unspecified)
not listed: [13] | [17] | [18]
inactive: all other assays above

Nc1ccc(C(=O)O)cc1
not listed: [12] | [17]
inactive: all other assays above

CCC(C)N (stereo unspecified)
active: [2] 47.5 µM
not listed: [9] | [13] | [15] | [17] | [18]
inactive: all other assays above

Nc1ccnc(=O)[nH]1
not listed: [15] | [16] | [17] | [18]
inactive: all other assays above

CC1CCC(C(C)(C)S)C(=O)C1 (stereo unspecified)
active: [2] 2.13 µM
not listed: [11] | [17]
inactive: all other assays above

Source: PubChem BioAssay (EPA / NIEHS)
